# Test results from PubChem BioAssay (NCI).
# Compounds without any hit were thinned out: in the full panel of roughly 79,000, 15% have a hit. Unmarked numbers belong to inactive results. Calls of active or inactive are those of the source. Cut-off read from the data, not from the text of the source: active = growth inhibition above about 70%; inactive = the rest.
# Legend:
# [1] = NCI Yeast Anticancer Drug Screen. Data for the rad52 strain (AID 147);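 note: 0% = growth of vehicle-treated control cultures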; conditions: S. cerevisiae rad52 mutant growth inhibition, hits give high values
# Outline: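 Inhibition of yeast growth, referenced to vehicle controls, was the measured output for a strain with defective DNA damage repair.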
# [2] = NCI Yeast Anticancer Drug Screen. Data for the wt1 strain (AID 149);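 note: 0% = growth of vehicle-treated wt1 cultures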; conditions: S. cerevisiae wt1 strain (SPY 50644) growth inhibition, hits give high values
# Outline: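 Vehicle-normalised growth inhibition; strain wt1; compound exposure.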
# [3] = NCI Yeast Anticancer Drug Screen. Data for the rad50EPP+ strain (AID 151);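 note: 0% = growth of vehicle-treated control cultures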; conditions: S. cerevisiae rad50 mutant strain, hits give high values
# Outline: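 Genetically defined yeast (rad50EPP+, DNA damage repair alteration) is grown with compound, and inhibition of growth is expressed relative to vehicle-treated controls.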
# [4] = NCI Yeast Anticancer Drug Screen. Data for the mgt1 strain (AID 153); conditions: S. cerevisiae mgt1 mutant growth inhibition, hits give high values
# Outline: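 In the mgt1 strain, test compounds were added and growth inhibition was determined relative to vehicle-treated controls.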
# [5] = NCI Yeast Anticancer Drug Screen. Data for the rad50 strain (AID 155);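 note: 0% = growth of vehicle-only cultures of the same strain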; conditions: S. cerevisiae rad50 strain growth inhibition, hits give high values
# Outline: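 A DNA repair-deficient yeast mutant serves as the test organism; compound-induced growth inhibition is calculated against vehicle-treated cells.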
# [6] = NCI Yeast Anticancer Drug Screen. Data for the mec2-1 strain (AID 157); conditions: S. cerevisiae mec2-1 strain, hits give high values
# Outline: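 Each compound was tested on mec2-1 yeast, a strain altered in DNA damage repair or cell cycle control. Growth inhibition is reported relative to vehicle.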
# [7] = NCI Yeast Anticancer Drug Screen. Data for the rad14 strain (AID 159);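 note: 0% = growth of vehicle-treated control cultures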; conditions: S. cerevisiae rad14 strain growth inhibition, hits give high values
# Outline: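 Vehicle-treated cultures served as the baseline for growth inhibition of a DNA repair-mutant yeast strain exposed to each compound.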
# [8] = NCI Yeast Anticancer Drug Screen. Data for the sgs1 mgt1 strain (AID 161);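 note: 0% = growth of cultures given vehicle only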; conditions: S. cerevisiae sgs1 mgt1 strain, hits give high values
# Outline: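 Mutant yeast exposed to compound; growth scored against vehicle-only wells.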
# [9] = NCI Yeast Anticancer Drug Screen. Data for the CLN2oe strain (AID 163);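 note: 0% = growth of vehicle-only control cultures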; conditions: S. cerevisiae CLN2oe strain, hits give high values
# Outline: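 First, the altered yeast strain was treated with each compound; second, its growth was measured; finally, inhibition was derived by comparison with vehicle controls.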
# [10] = NCI Yeast Anticancer Drug Screen. Data for the cln2 rad14 strain (AID 165);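 note: 0% = growth equal to vehicle treated cultures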; conditions: S. cerevisiae cln2 rad14 strain, hits give high values
# Outline: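 Test compounds were added to cln2 rad14 yeast cultures; inhibition of growth was then determined by comparison with vehicle treatment.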
# [11] = NCI Yeast Anticancer Drug Screen. Data for the bub3 strain (AID 167); conditions: S. cerevisiae bub3 mutant strain, hits give high values
# Outline: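 Inhibition values come from growth of compound-treated mutant yeast normalised to vehicle-treated controls.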
# [12] = NCI Yeast Anticancer Drug Screen. Data for the wt2 strain (AID 169);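 note: 0% = growth of vehicle-treated yeast cultures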; conditions: S. cerevisiae wt2 strain growth inhibition, hits give high values
# Outline: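 The panel's yeast strains carry defined changes in DNA repair or cell cycle genes. Each strain is grown with compound, and growth loss is scored relative to vehicle.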
# [13] = NCI Yeast Anticancer Drug Screen. Data for the mlh1 strain (AID 171);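 note: 0% = growth of vehicle-treated control cultures of the same strain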; conditions: S. cerevisiae mlh1 strain growth inhibition, hits give high values
# Outline: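 Inhibition values reflect reduced yeast growth in the presence of compound, referenced to vehicle controls, using a strain chosen for its alteration in DNA repair or cell cycle control.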
# [14] = NCI Yeast Anticancer Drug Screen. Data for the sgs1 strain (AID 173);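 note: 0% = growth of vehicle-only control cultures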; conditions: S. cerevisiae sgs1 mutant, hits give high values
# Outline: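 Vehicle-treated cultures served as reference for growth inhibition of a yeast strain altered in DNA damage repair or cell cycle control after compound exposure.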
# [15] = NCI Yeast Anticancer Drug Screen. Data for the rad18 strain (AID 177); conditions: S. cerevisiae rad18 mutant growth inhibition, hits give high values
# Outline: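 Steps: expose repair-mutant yeast to compound; measure growth; express as inhibition relative to vehicle control.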
# [16] = at 5.0 µM (retest, dose inferred, filed as 0.5)
# [17] = at 50.0 µM (retest, dose inferred, filed as 5.0)
compound,measurement,setting,value
Cc1nn(-c2cc(Cl)ccc2[N+](=O)[O-])c(C)c1Cl,growth inhibition,[1]; at 1.2 µM,1%
same,growth inhibition,[1]; at 3.7 µM,3%
same,growth inhibition,[1]; at 11.0 µM,2%
same,growth inhibition,[1]; at 33.0 µM,3%
same,growth inhibition,[1]; at 100.0 µM,2%
same,growth inhibition,[2]; at 1.2 µM,-1%
same,growth inhibition,[2]; at 3.7 µM,-1%
same,growth inhibition,[2]; at 11.0 µM,1%
same,growth inhibition,[2]; at 33.0 µM,-1%
same,growth inhibition,[2]; at 100.0 µM,2%
same,growth inhibition,[3]; at 1.2 µM,4%
same,growth inhibition,[3]; at 3.7 µM,8%
same,growth inhibition,[3]; at 11.0 µM,14%
same,growth inhibition,[3]; at 33.0 µM,19%
same,growth inhibition,[3]; at 100.0 µM,10%
same,growth inhibition,[4]; at 1.2 µM,-2%
same,growth inhibition,[4]; at 3.7 µM,-2%
same,growth inhibition,[4]; at 11.0 µM,4%
same,growth inhibition,[4]; at 33.0 µM,-8%
same,growth inhibition,[4]; at 100.0 µM,7%
same,growth inhibition,[5]; at 1.2 µM,0%
same,growth inhibition,[5]; at 3.7 µM,1%
same,growth inhibition,[5]; [16],-20%
same,growth inhibition,[5]; at 11.0 µM,-16%
same,growth inhibition,[5]; at 33.0 µM,2%
same,growth inhibition,[5]; [17],-9%
same,growth inhibition,[5]; at 50.0 µM,50%
same,growth inhibition,[5]; at 100.0 µM,2%
same,growth inhibition,[6]; at 1.2 µM,7%
same,growth inhibition,[6]; at 3.7 µM,0%
same,growth inhibition,[6]; [16],-7%
same,growth inhibition,[6]; at 11.0 µM,3%
same,growth inhibition,[6]; at 33.0 µM,2%
same,growth inhibition,[6]; [17],-18%
same,growth inhibition,[6]; at 50.0 µM,54.1%
same,growth inhibition,[6]; at 100.0 µM,4%
same,growth inhibition,[7]; at 1.2 µM,-1%
same,growth inhibition,[7]; at 3.7 µM,0%
same,growth inhibition,[7]; at 11.0 µM,4%
same,growth inhibition,[7]; at 33.0 µM,2%
same,growth inhibition,[7]; at 100.0 µM,3%
same,growth inhibition,[8]; [16],-15%
same,growth inhibition,[8]; [17],-10%
same,growth inhibition,[8]; at 50.0 µM,43.6%
same,growth inhibition,[9]; at 1.2 µM,1%
same,growth inhibition,[9]; at 3.7 µM,2%
same,growth inhibition,[9]; at 11.0 µM,-2%
same,growth inhibition,[9]; at 33.0 µM,4%
same,growth inhibition,[9]; at 100.0 µM,5%
same,growth inhibition,[10]; [16],39%
same,growth inhibition,[10]; [17],4%
same,growth inhibition,[10]; at 50.0 µM,26.1%
same,growth inhibition,[11]; at 1.2 µM,1%
same,growth inhibition,[11]; at 3.7 µM,7%
same,growth inhibition,[11]; [16],-6%
same,growth inhibition,[11]; at 11.0 µM,20%
same,growth inhibition,[11]; at 33.0 µM,24%
same,growth inhibition,[11]; [17],-6%
same,growth inhibition,[11]; at 50.0 µM,64.2%
same,growth inhibition,[11]; at 100.0 µM,16%
same,growth inhibition,[12]; at 1.2 µM,0%
same,growth inhibition,[12]; at 3.7 µM,-1%
same,growth inhibition,[12]; at 11.0 µM,-1%
same,growth inhibition,[12]; at 33.0 µM,-1%
same,growth inhibition,[12]; at 100.0 µM,0%
same,growth inhibition,[13]; at 1.2 µM,0%
same,growth inhibition,[13]; at 3.7 µM,2%
same,growth inhibition,[13]; at 11.0 µM,3%
same,growth inhibition,[13]; at 33.0 µM,1%
same,growth inhibition,[13]; at 100.0 µM,3%
same,growth inhibition,[14]; at 1.2 µM,-1%
same,growth inhibition,[14]; at 3.7 µM,-2%
same,growth inhibition,[14]; at 11.0 µM,-1%
same,growth inhibition,[14]; at 33.0 µM,-1%
same,growth inhibition,[14]; at 100.0 µM,2%
same,growth inhibition,[15]; at 1.2 µM,2%
same,growth inhibition,[15]; at 3.7 µM,2%
same,growth inhibition,[15]; at 11.0 µM,2%
same,growth inhibition,[15]; at 33.0 µM,-14%
same,growth inhibition,[15]; at 100.0 µM,1%
O=C(OCCN1CCCCCC1)C(c1ccsc1)C1CCCCC1 (stereo not given),growth inhibition,[1]; at 1.2 µM,15%
same,growth inhibition,[1]; at 3.7 µM,14%
same,growth inhibition,[1]; at 11.0 µM,50%
same,growth inhibition,[1]; at 33.0 µM,57%
same,growth inhibition,[1]; at 100.0 µM,50%
same,growth inhibition,[2]; at 1.2 µM,-67%
same,growth inhibition,[2]; at 3.7 µM,13%
same,growth inhibition,[2]; at 11.0 µM,16%
same,growth inhibition,[2]; at 33.0 µM,19%
same,growth inhibition,[2]; at 100.0 µM,19%
same,growth inhibition,[3]; at 1.2 µM,-1%
same,growth inhibition,[3]; at 3.7 µM,-1%
same,growth inhibition,[3]; at 11.0 µM,-1%
same,growth inhibition,[3]; at 33.0 µM,0%
same,growth inhibition,[3]; at 100.0 µM,2%
same,growth inhibition,[4]; at 1.2 µM,8%
same,growth inhibition,[4]; at 3.7 µM,21%
same,growth inhibition,[4]; at 11.0 µM,34%
same,growth inhibition,[4]; at 33.0 µM,36%
same,growth inhibition,[4]; at 100.0 µM,37%
same,growth inhibition,[5]; at 1.2 µM,11%
same,growth inhibition,[5]; at 3.7 µM,17%
same,growth inhibition,[5]; [16],13%
same,growth inhibition,[5]; at 11.0 µM,25%
same,growth inhibition,[5]; at 33.0 µM,29%
same,growth inhibition,[5]; [17],39%
same,growth inhibition,[5]; at 50.0 µM,81.9% (active)
same,growth inhibition,[5]; at 100.0 µM,46%
same,growth inhibition,[6]; at 1.2 µM,3%
same,growth inhibition,[6]; at 3.7 µM,10%
same,growth inhibition,[6]; [16],-5%
same,growth inhibition,[6]; at 11.0 µM,17%
same,growth inhibition,[6]; at 33.0 µM,27%
same,growth inhibition,[6]; [17],13%
same,growth inhibition,[6]; at 50.0 µM,33.4%
same,growth inhibition,[6]; at 100.0 µM,32%
same,growth inhibition,[7]; at 1.2 µM,35%
same,growth inhibition,[7]; at 3.7 µM,36%
same,growth inhibition,[7]; at 11.0 µM,40%
same,growth inhibition,[7]; at 33.0 µM,43%
same,growth inhibition,[7]; at 100.0 µM,52%
same,growth inhibition,[8]; [16],4%
same,growth inhibition,[8]; [17],55%
same,growth inhibition,[8]; at 50.0 µM,84% (active)
same,growth inhibition,[9]; at 1.2 µM,10%
same,growth inhibition,[9]; at 3.7 µM,32%
same,growth inhibition,[9]; at 11.0 µM,51%
same,growth inhibition,[9]; at 33.0 µM,57%
same,growth inhibition,[9]; at 100.0 µM,72% (active)
same,growth inhibition,[10]; [16],81% (active)
same,growth inhibition,[10]; [17],49%
same,growth inhibition,[10]; at 50.0 µM,63.5%
same,growth inhibition,[11]; at 1.2 µM,4%
same,growth inhibition,[11]; at 3.7 µM,14%
same,growth inhibition,[11]; [16],61%
same,growth inhibition,[11]; at 11.0 µM,37%
same,growth inhibition,[11]; at 33.0 µM,58%
same,growth inhibition,[11]; [17],88% (active)
same,growth inhibition,[11]; at 50.0 µM,83% (active)
same,growth inhibition,[11]; at 100.0 µM,79% (active)
same,growth inhibition,[12]; at 1.2 µM,6%
same,growth inhibition,[12]; at 3.7 µM,17%
same,growth inhibition,[12]; at 11.0 µM,22%
same,growth inhibition,[12]; at 33.0 µM,39%
same,growth inhibition,[12]; at 100.0 µM,72% (active)
same,growth inhibition,[13]; at 1.2 µM,8%
same,growth inhibition,[13]; at 3.7 µM,21%
same,growth inhibition,[13]; at 11.0 µM,24%
same,growth inhibition,[13]; at 33.0 µM,29%
same,growth inhibition,[13]; at 100.0 µM,35%
same,growth inhibition,[14]; at 1.2 µM,17%
same,growth inhibition,[14]; at 3.7 µM,29%
same,growth inhibition,[14]; at 11.0 µM,34%
same,growth inhibition,[14]; at 33.0 µM,31%
same,growth inhibition,[14]; at 100.0 µM,40%
same,growth inhibition,[15]; at 1.2 µM,7%
same,growth inhibition,[15]; at 3.7 µM,18%
same,growth inhibition,[15]; at 11.0 µM,34%
same,growth inhibition,[15]; at 33.0 µM,34%
same,growth inhibition,[15]; at 100.0 µM,43%
